SKKanGAS inh – inhibitors of SKKanGAS S. pyogenes growth in kanamycin (SK-promoter or general growth effect). BacTiter-Glo, 6 h. inhibition, % at 7.5 µM. hit rate 1.3% among 300,000;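 active means mean replicate score, as percent of positive control median, at least 50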;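 further: strain carries kanamycin resistance gene driven by streptokinase promoter and grows in 40 µg/ml kanamycin; loss of luminescence reflects streptokinase promoter inhibition or plain growth inhibition; 0% = median of DMSO wells and 100% = positive control at its reference dose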
NLRP3 yeast inh – NALP3 inhibition in yeast; Yeast reconstituted NLRP3/ASC/caspase-1, beta-gal luminescence, 24 h; inhibition, % at 10 µM; hit rate 0.39% among 330,000;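 active means inhibition of 50% or more; inactive means inhibition below 50%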;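 further: plate controls were induced DMSO wells for no effect and uninduced yeast grown without galactose for full effect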
tim10-1 inh – tim10-1 yeast growth inhibition. S. cerevisiae tim10-1 ts strain growth, BacTiter-Glo, 24 h. inhibition, % at 20 µM. hit rate 2.2% among 330,000;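 active means inhibition of at least 40%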;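 further: mutant grown at 25 °C; 0% = DMSO wells with yeast and 100% = wells holding no yeast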
tim23-1 inh – tim23-1 yeast growth inhibition. inhibition, % at 20 µM. S. cerevisiae tim23-1 growth, BacTiter-Glo luminescence, 24 h. AID 463212. hit rate 1.3% among 330,000;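 active means growth inhibition of the mutant yeast at or above 50%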;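 further: temperature-sensitive mutant grown at 25 °C; plate controls were DMSO-treated mutant yeast for no effect and medium wells lacking yeast for full effect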
TIM10 inh – TIM10 yeast growth inhibition. S. cerevisiae TIM10 strain growth, BacTiter-Glo luminescence, 24 h. inhibition, % at 10 µM. hit rate 1.4% among 330,000;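 active means inhibition of 40% or more at the single tested concentration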;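 further: wild-type TIM10 isogenic control strain grown at permissive 25 °C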
tim10-1 confirm – tim10-1 yeast growth inhibition, confirmed; inhibition, % at 20 µM; hit rate 56% among 7,400; S. cerevisiae tim10-1 ts strain growth, BacTiter-Glo, 24 h; shares compounds with tim10-1 inh;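 active means inhibition of yeast growth at or above a set limit in either of two repeat tests at 20 µM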;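 further: tim10-1 mutant grown at permissive 25 °C to find synthetic lethal compounds; 0% = DMSO yeast wells and 100% = medium wells without yeast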
tim10 confirm – TIM10 yeast growth inhibition, confirmed | AID 463215 | inhibition, % at 10 µM | hit rate 63% among 4,600 | S. cerevisiae tim10 strain growth, BacTiter-Glo luminescence, 24 h | shares compounds with TIM10 inh;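 active means inhibition of yeast growth at or above a set limit in either of two replicates at 10 µM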;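 further: this counterscreen used the strain with wild-type TIM10; 0% = yeast with DMSO and 100% = medium wells lacking yeast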
tim23-1 conf – confirmation of tim23-1 mutant yeast growth inhibitors. shares compounds with tim23-1 inh. S. cerevisiae tim23-1 growth, BacTiter-Glo luminescence, 24 h. inhibition, % at 20 µM. hit rate 83% among 4,400. AID 463218;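 active means inhibition above about 39% in either of two replicate wells at 20 µM, limit read from the data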;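 further: temperature-sensitive tim23-1 mutant grown at 25 °C; 0% = DMSO wells with yeast and 100% = medium wells without yeast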
The depositor's hits bear a star; / = no result given. The list is not random: actives were taken first. Their share in the collection is about 4.6%.

SMILES	SKKanGAS inh	NLRP3 yeast inh	tim10-1 inh	tim23-1 inh	TIM10 inh	tim10-1 confirm	tim10 confirm	tim23-1 conf
COc1cc2c(cc1OC)C(Cc1ccc(O)c(Oc3ccc(C[C@H]4c5cc(OC)c(OC)cc5CCN4C)cc3)c1)N(C)CC2 (some centres not stated)	/	12	-11	-9	-4	/	/	/
O=C1C(SCCO)=C(SCCO)C(=O)c2ccccc21	/	32	86*	80*	52*	93*	38*	75*
O=C(NC1CCCC1)C(c1ccco1)N(C(=O)c1ccco1)c1ccccc1 (configuration not stated)	-2	-1	20	26	8	/	/	/
CC1(C)C(=O)CC[C@@]2(C)[C@H]1CC[C@@]1(C)CC3=C(CC[C@@H]12)[C@@]1(C)CCC(=O)C(C)(C)[C@@H]1CC3	/	22	3	11	6	/	/	/
NCCCNc1nc(N)c([N+](=O)[O-])c(NC2CCCCC2)n1	-1	15	12	16	7	/	/	/
Cc1ccc(CNC(=O)CSc2nnc(CNC(=O)c3ccccc3)o2)cc1	1	11	12	8	11	/	/	/
CC(C)(C)C(=O)O/N=C(\N)COc1cccc(Cl)c1	3	18	40*	80*	67*	28	74*	69*
COc1ccc(S(=O)(=O)N/N=C(/C)c2ccco2)cc1	-13	-9	-1	2	4	/	/	/
O=C(/C=C/Sc1ccc(C(F)(F)F)cn1)c1ccccc1	4	15	41*	61*	22	51*	/	47*
O=[N+]([O-])c1ccc(NC(=S)NCCc2ccc(F)cc2)cc1	0	34	75*	74*	64*	70*	-29	70*
CCNC(=S)NNC(=O)c1cc(-c2cccc(C)c2)nc2ccccc12	36	2	82*	73*	55*	79*	41*	72*
O=C(COC(=O)c1ccc(F)cc1F)NCc1ccc2c(c1)OCO2	/	8	26	27	16	/	/	/
CCOC(=O)c1c(C=O)c(C)n(Cc2ccccc2)c1C	0	8	28	23	26	/	/	/
CCSc1nnc(-c2ccc(C)cc2)c2ccccc12	-9	35	55*	64*	44*	49*	9	70*
COc1ccccc1OCCN1CSC(=S)N(C)C1	16	38	42*	72*	53*	31*	-18	60*
COc1ccc(-c2coc3cc(O)cc(O)c3c2=O)cc1	-1	41	53*	68*	23	37*	/	64*
COC(=O)c1cc(S(=O)(=O)N2CCN(c3ccccc3)CC2)c[nH]1	-2	10	-11	0	-3	/	/	/
Cc1ccc(C(=O)O/N=C(\N)c2ccccc2)c(Cl)c1	-4	36	71*	83*	74*	59*	81*	86*
COc1ccc(C(C)C)cc1S(=O)(=O)NC1CCCC1	1	5	28	26	13	/	/	/
Cc1ccc(/C=N/NC(=O)c2cc3c(s2)CCCC3)o1	/	30	-18	28	14	/	/	/
O=C(CSCc1ccccc1Br)N/N=C/c1ccc2c(c1)OCO2	32	12	51*	60*	33	46*	/	50*
O=C(O)COc1ccccc1C=NNC(=O)c1ccccc1NS(=O)(=O)c1cccs1	/	11	8	-2	-4	/	/	/
O=C(NC(=S)NC1CCCCC1)c1ccccc1[N+](=O)[O-]	0	5	45*	63*	21	26	/	48*
CCOCCCNC(=O)c1oc2ccc3c(c2c1C)C(O)CC(C)(C)O3 (configuration not stated)	0	21	6	-1	-3	/	/	/
Cc1ccc(N=C(NOC(=O)c2ccccc2)c2nonc2N)c(C)c1	7	12	46*	57*	49*	49*	40*	41*
SMILES	SKKanGAS inh	NLRP3 yeast inh	tim10-1 inh	tim23-1 inh	TIM10 inh	tim10-1 confirm	tim10 confirm	tim23-1 conf
COC(=O)c1c(N2C(=O)[C@H]3[C@@H](C2=O)[C@]2(C(=O)Nc4ccccc42)N2CCC[C@@H]32)sc(C)c1C	5	3	9	9	4	/	/	/
COc1ccc(C(=O)NC(=S)NCc2ccco2)cc1Br	-6	25	46*	54*	21	38*	/	53*
N/C(=N\OC(=O)c1ccc([N+](=O)[O-])cc1Cl)c1ccccn1	2	15	53*	59*	42*	45*	52*	65*
CCc1ccc(C2CC(c3ccc(Cl)cc3)=NNC2=O)cc1 (configuration not stated)	18	19	31	32	9	/	/	/
COc1ccc(-c2nc(-c3ccccn3)ncc2S(C)(=O)=O)cc1	0	4	15	1	-5	/	/	/
O=C(CCNS(=O)(=O)c1ccccc1)NNC(=O)COc1ccc(Cl)cc1	/	14	1	2	-1	/	/	/
O=c1c2cc(Cl)ccc2nc(-c2ccccc2)n1O	26	40	48*	59*	15	6	/	64*
COc1ccc(NC(=O)/C(Cl)=C(/Cl)S(=O)Cc2ccc(Cl)cc2)cn1 (configuration not stated)	/	12	50*	73*	67*	46*	90*	68*
Cc1[nH]nc2c1C(c1ccc(-c3ccccc3C#N)o1)C(C#N)=C(N)O2 (configuration not stated)	1	14	56*	86*	16	55*	/	68*
COc1cc(/C=N/NC(=S)NC2CC3CCC2C3)ccc1O (configuration not stated)	-32	-12	42*	68*	49*	24	43*	52*
COc1ccc([C@H]2Oc3cc(O)cc(O)c3C(=O)C2[C@@H]2C(=O)c3c(O)cc(O)cc3O[C@@H]2c2ccc(OC)cc2)cc1 (some centres not stated)	100*	3	49*	60*	15	46*	/	49*
Cc1cccc(NC(=O)c2nc[nH]c2C(=O)NCCCCNC(=O)c2[nH]cnc2C(=O)Nc2cccc(C)c2)c1	/	11	-11	4	-9	/	/	/
Cc1ccccc1OCC(=O)N/N=C/c1cc2ccccc2nc1Cl	16	24	24	12	36	/	/	/
Cc1ccc(C)c(S(=O)(=O)NC2CCSC2=O)c1 (configuration not stated)	/	-2	-9	-4	-4	/	/	/
O=C(Nc1ncc(Cc2cccc(Cl)c2)s1)c1cccs1	95*	20	43*	67*	67*	38*	-19	55*
O=C(NC(=S)Nc1cccc2cc(O)ccc12)c1ccccc1Br	17	37	46*	51*	15	21	/	49*
Cc1nc2ccccc2c(=O)n1/N=C/c1ccc([N+](=O)[O-])o1	7	4	53*	71*	50*	75*	68*	73*
CCC1CCCCN1C(=O)CCS(=O)(=O)c1ccc2c(c1)CCN2C(C)=O (configuration not stated)	1	7	-4	9	13	/	/	/
CC(C)c1ccc2[nH]c3c(c2c1)[C@@H]1CCN2C(=O)CCC[C@H](C3)[C@H]12	-1	6	22	-13	-4	/	/	/

Bioassay records (PubChem)
